Compound activity as filed in PubChem.
A selection: hits, their analogues and other compounds. The true share with any hit is near 6.5%.
FMDV inh = antivirals against foot and mouth disease virus; FMDV antiviral cell-based qHTS; AID 1159524; 1.2% of 410,000 active; Potency, µM (series often up to 57.9 µM), for the others: at the top dose activity change, negative = inhibition, hits mostly inhibitors; calls by dose curve; tested in HEK293T cells; further: read-out not given here; potency means the concentration at half of the fitted maximal effect; nearly all actives have a fitted effect of over 45% in size
VACV Venus inh = inhibitors of vaccinia virus (Venus reporter) | Vaccinia virus Venus reporter expression, fluorescence | Potency, µM (titrated, usually from 36.5 µM), without a hit: at the highest dose activity change, negative = inhibition, actives largely listed as inhibitors | AID 720580 | 0.46% of 330,000 active; calls by dose curve; tested in A549 cells; further: potency means the concentration at half of the fitted maximal effect; nearly all actives have a fitted effect of over 30% in size
HCMV inh = inhibitors of human cytomegalovirus; 4.5% of 410,000 active; activity change, negative = inhibition, % at 57.5 µM; AID 1259415; HFF cells, HCMV-luciferase reporter, 72 h; stronger effect = lower value; in the data active means activity change below about -60%; inconclusive means no clear call, values can overlap the other calls; inactive means above about -39%
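Screen run at 2 compound doses on HFFs infected with reporter HCMV, MOI 1 PFU/cell. Luciferase activity from cell lysates at 72 h post infection gave inhibition relative to buffer-only and Salinomycin wells.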
MARV entry inh = Marburg virus entry inhibition; 1.8% of 300,000 active; Marburg virus pseudotyped entry inhibition, cell reporter; Potency, µM (doses to about 37.8 µM), without a hit: at the highest dose activity change, negative = inhibition, hits mostly inhibitors; AID 540276; calls by dose curve; tested in HEK293 cells; further: potency means the concentration at half of the fitted maximal effect
Vaccinia mCherry = inhibitors of vaccinia virus infection (mCherry reporter signal); Vaccinia virus mCherry reporter infection, fluorescence; Potency, µM (top dose mostly 36.5 µM), for inactives: at the highest dose activity change, negative = inhibition, usual class: inhibitors; 0.63% of 310,000 active; AID 720579; calls by dose curve; tested in A549 cells; further: potency means the concentration at half of the fitted maximal effect; nearly all actives have a fitted effect of over 35% in size
LASV entry inh = blocks Lassa virus binding to or entry into cells; AID 540256; Potency, µM (series often up to 37.9 µM), without a hit: at the top dose activity change, negative = inhibition, hits mostly inhibitors; 1.2% of 300,000 active; Lassa virus pseudotype entry inhibition, cell reporter; calls by dose curve; tested in HEK293 cells; further: potency means the concentration at half of the fitted maximal effect; nearly all actives have a fitted effect of over 50% in size
* = called active by the depositor; i = inactive; ? = inconclusive; / = no result given; + = active, no number; [ ] = remark or other dose. On the % scale 0 is the no-effect control and ±100 the full control effect.

SMILES	FMDV inh	VACV Venus inh	HCMV inh	MARV entry inh	Vaccinia mCherry	LASV entry inh
C#CCOCCOCCOCCNc1nc(N2CCN(C(=O)CCCCCCCCCCNC(=O)[C@H]([C@@H](C)CC)n3cc(CCCCCN)nn3)CC2)nc(N2CCN(C(=O)CCCCCCCCCCNC(=O)[C@@H]([C@H](C)O)n3cc(C)nn3)CC2)n1	?	11.2µM*	/	/	?	/
Cc1ccc(SC[C@H](C)CN2CC[C@H](O)CCC2=O)cc1	/	-12.7%	/	/	-1.2%	/
CCc1nnc(NC(=O)C2CC(=O)N(CCc3ccc(F)cc3)C2)s1 (configuration not stated)	2.2%	-5.7%	-64.0*	-1.4%[46.1 µM]	-5.9%	-1.7%[46.1 µM]
CN(C)c1ccc(-c2nccc(NCc3cccs3)n2)cc1	0.0%	/	/	/	/	/
CC(=O)Oc1ccc(C2=Cc3ccc(OC(C)=O)cc3OC2C)cc1 (configuration not stated)	7.1%	-16.2%	?	?	10µM*	6.31µM*
COC(=O)c1sc(=S)n(-c2cc(F)ccc2F)c1N	-14.0%	/	-105.9*	-2.9%	/	-6.3%
Cc1sc2ncn(CCC(=O)O)c(=O)c2c1C	-26.3%	-19.1%	4.3	0.9%	/	-3.1%
Cc1ccc(C)c(CN2C(=O)c3ccccc3S(=O)(=O)c3ccc(C(=O)N4CCN(C)CC4)cc32)c1	16.2%	-20.8%	-34.4	3.7%[46.1 µM]	-22.4%	?
Cn1c(CN2CCCCC2)nc2cc(NC(=O)c3ccccc3)ccc21	-7.5%	-12.7%	-60.0*	10.6%	?	36.4%[14.3 µM]
COc1cnc(-c2ccccn2)nc1Oc1cccc(Cl)c1	-17.7%	-26.1%	-28.4	?	-20.8%	-4.1%
CCOc1ccc(NC(=O)COC(=O)c2ccccc2OCc2ccccc2Br)cc1	/	-16.3%	/	/	-18.7%	/
O=C1COCc2ccc(-c3cccc(CO)c3)cc2N1CCc1ccccc1	/	/	-3.6	/	/	/
O=C(CCCN1C(=O)/C(=C/c2ccccc2)SC1=S)Nc1ccccc1O	-23.2%	?	-99.9*	?	?	7.2%
COc1ccc(Br)c(Cn2c(C)c(C(=O)N(C)Cc3ccc(F)cc3)sc2=O)c1	?	-1.7%	-85.0*	/	1.0%	/
Cc1cc2c(c(=O)o1)[C@@]1(C(=O)N(C)c3ccccc31)C1=C(CCC1=O)O2	/	/	-27.7	/	/	/
COC(=O)Cn1cc(C(=O)OC)cc(Br)c1=O	-5.5%	-6.9%	-6.0	7.7%	/	6.4%
COc1cc(=O)n2c(c1C(=O)NCc1ccsc1)CCN(Cc1nc3ccccc3[nH]1)CC2	-4.0%	-15.1%	/	/	-8.8%	/
Cc1cn2c(=O)cc(COC(=O)COc3ccc(C)c(C)c3)nc2s1	0.0%	-6.4%	21.5	/	-6.3%	-0.4%[46.1 µM]
NS(=O)(=O)c1ccc(CNc2ncnc3sccc23)cc1	-27.0%	0.2%	3.5	2.2%[46.1 µM]	28.5%	-1.1%
Cc1cccn2c(=O)c3cc(C(=O)NCC4CCCO4)c(=N)n(CC4CCCO4)c3nc12 (configuration not stated)	-15.0%	-4.6%	-70.2*	?	i	14.4%
O=C(NCc1ccco1)C1CCN(C(=O)c2cc3sccc3n2Cc2ccc(F)cc2)CC1	/	-29.7%	-7.4	3.9%	-9.7%	10.3µM*
Cc1ccc(S(=O)(=O)NCCc2sc3nc(-c4ccccc4)nn3c2C)cc1C	18.2%	?	?	/	-8.8%	-16.5%[46.1 µM]
COC(=O)C1=C(C)N(Cc2cccc(C(F)(F)F)c2)C(=NCc2ccc3c(c2)OCO3)NC1c1ccc(Cl)cc1 (configuration not stated)	/	/	-14.5	/	/	/
Cc1ccc(/C=C/c2ccc(N(C)C)cc2)[n+](C)c1	-17.4%	151.5%	-98.3*	/	-15.7%	/
CC(=O)c1ccc(S(=O)(=O)N2CCN(CCOc3ccc(Br)cc3)CC2)cc1	17.8µM*	/	?	/	/	/
CCCCCn1c(Sc2ncccn2)nc2c1c(=O)[nH]c(=O)n2C	-15.7%	-0.8%	29.9	9.9%	/	-14.7%
CC(C(=O)Nc1ccc([N+](=O)[O-])cc1)N1CCN(C/C=C/c2ccccc2)CC1 (configuration not stated)	28.2µM*	-27.8%	?	12.6µM*	-29.2%	7.6%
CC1(C)CC(=Cc2ccccc2[N+](=O)[O-])C(=O)c2ccccc21	4.9%	-17.3%	12.0	/	-17.7%	/
COc1cc(/C=C/C(=O)OCC(=O)c2ccc(OC(F)F)cc2)ccc1O	31.6µM*	-7.5%	-36.5	-37.8%	-18.6%	?
